According to PubChem BioAssay (NCATS):
Records with an inconclusive call do not appear. The source made the active and inactive calls. Unless noted, the call rests on the fitted dose curve; in most records, active means well fitted curve in the direction sought with a large enough effect; inconclusive means small, poorly fitted or top-dose-only effect, or another doubt; inactive means no such curve, though single readings can be large; an effect the other way counts as inactive or inconclusive.

Tests used:
[1] = qHTS assay for measurement of the activity of small molecule inhibitors on Zika virus induced Caspase-3 activity in human iPSC derived neural progenitor cells (hNPCs) (AID 1224857); further: nearly all actives have a fitted effect of over 65% in size
In short: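 In medium with heparin 2 ug/ml and cyclopamine 2 uM, hNPCs (350 cells/well) received compound for one hour and then Zika virus at 2 FFU/cell; caspase activity was measured by Caspase-Glo 3/7 luminescence 6 h post-infection.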

[2] = qHTS assay for measurement of the activity of small molecule inhibitors on Zika virus induced Caspase-3 activity in human astrocytoma cells (AID 1224859)
In short: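 A cell-based luminescent caspase-3/7 assay used SNB-19 cells infected with ZIKV (2 FFU/cell) for 6 h following 1 h compound pretreatment.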

[3] = P-glycoprotein substrates identified in KB-3-1 adenocarcinoma cell line, qHTS therapeutic library screen (AID 1346986); further: nearly all actives have a fitted effect of over 60% in size
In short: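 KB-3-1 parental and colchicine-selected P-gp-overexpressing KB-8-5-11 cells (colchicine omitted during assay), 500 cells/well, dosed in dose-response for 72 h at 37 °C; CellTiter-Glo luminescence. Cytotoxic: curve class -1.1 to -2.4, max response >50%, AC50 < 10 uM.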

[4] = P-glycoprotein substrates identified in KB-8-5-11 adenocarcinoma cell line, qHTS therapeutic library screen (AID 1346987); further: nearly all actives have a fitted effect of over 65% in size
In short: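 KB-8-5-11, a colchicine-selected P-gp-overexpressing KB-3-1 subline, was grown without colchicine for the assay. Cells were seeded at 500 cells/well, dosed in concentration-response and incubated 72 h at 37 degree C, 5% CO2. Viability was read by CellTiter-Glo luminescence.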

[5] = NS1 protein of Zika virus - qHTS assay to identify small molecule inhibitors in human HEK 293 cells (AID 1347053); further: series mostly up to about 46 µM; nearly all actives have a fitted effect of over 55% in size
In short: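 Inhibition of NS1 expression was scored in HEK 293 cells given compound 1 h ahead of MR766 virus (MOI = 0.5). Following 24 h at 37 C, two anti-NS1 antibodies generated a TR-FRET signal, scaled between uninfected and infected controls.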

[6] = qHTS of pediatric cancer cell lines to identify multiple opportunities for drug repurposing: Primary screen for TC32 cells (AID 1347089); further: nearly all actives have a fitted effect of over 60% in size; further: potency means the concentration at half of the fitted maximal effect
In short: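 Luminescent CellTiter-Glo read-out of metabolically active TC32 cells after 48 h compound exposure. Primary: MIPE 11-point, 0.78 nM–46 µM; NPC 8-point, 0.59 nM–46 µM. Confirmatory: 11-point dilutions.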

[7] = qHTS of pediatric cancer cell lines to identify multiple opportunities for drug repurposing: Primary screen for DAOY cells (AID 1347090); further: series mostly up to about 46 µM; nearly all actives have a fitted effect of over 55% in size
In short: (§1)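 Viability measured as metabolically active cells via CellTiter-Glo luminescence following 48 hours of compound exposure, 11-point dilutions in confirmatory testing. 500-1,000 cells/well plated 5 hours before dosing; controls were DMSO and 2.3 µM bortezomib.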

[8] = qHTS of pediatric cancer cell lines to identify multiple opportunities for drug repurposing: Primary screen for SJ-GBM2 cells (AID 1347091)
In short: as §1

[9] = qHTS of pediatric cancer cell lines to identify multiple opportunities for drug repurposing: Primary screen for A673 cells (AID 1347092); further: nearly all actives have a fitted effect of over 45% in size; further: potency means the concentration at half of the fitted maximal effect
In short: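 A673 cells (500-1,000 cells/well in growth media) were pre-incubated 5 h at 37 degrees C, then exposed to compounds for 48 h. Viability was read as CellTiter-Glo luminescence; concentration-response curves came directly from the primary screen.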

[10] = qHTS of pediatric cancer cell lines to identify multiple opportunities for drug repurposing: Primary screen for SK-N-MC cells (AID 1347093); further: potency means the concentration at half of the fitted maximal effect
In short: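 Metabolically active cells were quantified by ATP-dependent luminescence (CellTiter-Glo, 15 min at room temperature) following 48 h treatment. Cells had been plated at 500-1,000 per well and settled for 5 h beforehand.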

[11] = qHTS of pediatric cancer cell lines to identify multiple opportunities for drug repurposing: Primary screen for NB-EBc1 cells (AID 1347095); further: potency means the concentration at half of the fitted maximal effect
In short: (§2)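 Primary screen of approved and investigational compounds on cells in growth media at 37 degrees C, 5% CO2. MIPE set at 11-point and NPC set at 8-point dilutions; viability scored by ATP-based luminescence at 48 hours.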

[12] = qHTS of pediatric cancer cell lines to identify multiple opportunities for drug repurposing: Primary screen for U-2 OS cells (AID 1347096); further: nearly all actives have a fitted effect of over 50% in size
In short: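 Viability after 48 h compound treatment at 37C, 500-1,000 cells/well, read as ATP luminescence with CellTiter-Glo. Primary screens used 11-point (MIPE, 0.78 nM-46 µM) or 8-point (NPC, 0.59 nM-46 µM) final concentrations; follow-up screens used 11-point dilutions.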

[13] = Natriuretic polypeptide receptor (hNpr1) antagonism - Pilot counterscreen GloSensor control cell line (AID 1347045; calls by dose curve; further: series mostly up to about 38 µM)
In short: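 HEK293 cGMP GloSensor cells preloaded 2 h with 2% GloSensor reagent, then compound 30 min before baseline luminescence read. Stimulated with 50 uM sodium nitroprusside, 20 min at room temperature, then read again; counterscreen for Npr1 antagonism.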

[14] = target: Atrial natriuretic peptide receptor 1 (Homo sapiens) (UniProt P16066); assay: Natriuretic polypeptide receptor (hNpr1) antagonism - Pilot screen (AID 1347049; calls by dose curve;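 further: agonist-evoked cGMP luminescence read 20 min after hNppA addition; series mostly up to about 58 µM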)
In short: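 HEK293 cells expressing hNpr1 and GloSensor cGMP luciferase, 1500/well, loaded with 2% GloSensor reagent 2 h, compound 30 min at room temperature; luminescence read before and 20 min after 0.1 nM hNppA stimulation.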

[15] = target: Atrial natriuretic peptide receptor 2 (Homo sapiens) (UniProt P20594); assay: Natriuretic polypeptide receptor (hNpr2) antagonism - Pilot subtype selectivity assay (AID 1347050; calls by dose curve)
In short: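 HEK293 cells expressing hNpr2 and a GloSensor cGMP luciferase sensor, 1500/well, preloaded 2 h with 2% GloSensor reagent, compound 30 min, then 1 nM hNppC for 20 min. Antagonism from luminescence after versus baseline pre-read; LOPAC in 1:5 titrations.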

[16] = target: T1, Tyrosine-protein phosphatase non-receptor type substrate 1 (Homo sapiens) + Leukocyte surface antigen CD47 (Homo sapiens) (UniProt P78324+Q08722); assay: CD47-SIRPalpha protein protein interaction - LANCE assay qHTS validation (AID 1347057; active means well fitted curve in the direction sought with a large enough effect in the signal ratio, with a control signal flat, not every such curve was filed as active; the % refers to the signal ratio; further: series mostly up to about 38 µM)
In short: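 First, His-tagged CD47 and Eu-labelled anti-His antibody met the compound for 30 min; next, site-specifically biotinylated SIRPalpha was added for 30 min; finally streptavidin-APC was added before reading the TR-FRET ratio.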

[17] = target: T1, Tyrosine-protein phosphatase non-receptor type substrate 1 (Homo sapiens) + Leukocyte surface antigen CD47 (Homo sapiens); assay: CD47-SIRPalpha protein protein interaction - Alpha assay qHTS validation (AID 1347059);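 further: bead proximity luminescence from CD47 binding SIRPalpha after compound preincubation with SIRPalpha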; further: potency means the concentration at half of the fitted maximal effect
In short: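 Biotinylated Avi-tagged SIRPalpha (25 nM) preincubated 30 min with compound, then His-tagged CD47 (12.5 nM) added 30 min; AlphaScreen with Ni-NTA acceptor and streptavidin donor beads. PBS pH 7.4, 0.05% IGEPAL, room temperature; 7-point titrations.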

[18] = target: Parathyroid hormone/parathyroid hormone-related peptide receptor (Homo sapiens) (UniProt Q03431); assay: qHTS for PTHR1 Agonists: Optimization Screen against the NCGC LOPAC library (AID 1347079);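 further: GloSensor cAMP luminescence in HEK-293 GP2 cells expressing human PTHR1 with IBMX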
In short: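 Agonist readout: GloSensor cAMP luminescence, read after 15 min at room temperature. HEK-293-derived GP2 line carries PTHR1; compounds tested as a titration for 1 hr at 37C in presence of IBMX. M-PTH (1-15) served as control.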

[19] = qHTS of pediatric cancer cell lines to identify multiple opportunities for drug repurposing: Primary screen for BT-37 cells (AID 1347094); further: series mostly up to about 57 µM
In short: as §2

[20] = target: T1, Tyrosine-protein phosphatase non-receptor type substrate 1 (Homo sapiens) + Leukocyte surface antigen CD47 (Homo sapiens); assay: CD47-SIRPalpha protein protein interaction - HTRF assay qHTS validation (AID 1347058; active means well fitted curve in the direction sought with a large enough effect in the signal ratio, not every such curve was filed as active; the % refers to the signal ratio;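 further: recombinant soluble extracellular CD47 with His tag and biotinylated SIRPalpha domains; series mostly up to about 38 µM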)
In short: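 TR-FRET read (Ch1/Ch2 ratio) of soluble extracellular CD47 and Avi-biotinylated SIRPalpha domains in PBS pH 7.4 with 0.05% IGEPAL; 7-point compound titration. Sequential 30 min room-temperature steps; non-biotinylated SIRPalpha as control inhibitor.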

Measured: Potency

Atrial natriuretic peptide receptor 1 (Homo sapiens), sequence (P16066 whole entry, looked up): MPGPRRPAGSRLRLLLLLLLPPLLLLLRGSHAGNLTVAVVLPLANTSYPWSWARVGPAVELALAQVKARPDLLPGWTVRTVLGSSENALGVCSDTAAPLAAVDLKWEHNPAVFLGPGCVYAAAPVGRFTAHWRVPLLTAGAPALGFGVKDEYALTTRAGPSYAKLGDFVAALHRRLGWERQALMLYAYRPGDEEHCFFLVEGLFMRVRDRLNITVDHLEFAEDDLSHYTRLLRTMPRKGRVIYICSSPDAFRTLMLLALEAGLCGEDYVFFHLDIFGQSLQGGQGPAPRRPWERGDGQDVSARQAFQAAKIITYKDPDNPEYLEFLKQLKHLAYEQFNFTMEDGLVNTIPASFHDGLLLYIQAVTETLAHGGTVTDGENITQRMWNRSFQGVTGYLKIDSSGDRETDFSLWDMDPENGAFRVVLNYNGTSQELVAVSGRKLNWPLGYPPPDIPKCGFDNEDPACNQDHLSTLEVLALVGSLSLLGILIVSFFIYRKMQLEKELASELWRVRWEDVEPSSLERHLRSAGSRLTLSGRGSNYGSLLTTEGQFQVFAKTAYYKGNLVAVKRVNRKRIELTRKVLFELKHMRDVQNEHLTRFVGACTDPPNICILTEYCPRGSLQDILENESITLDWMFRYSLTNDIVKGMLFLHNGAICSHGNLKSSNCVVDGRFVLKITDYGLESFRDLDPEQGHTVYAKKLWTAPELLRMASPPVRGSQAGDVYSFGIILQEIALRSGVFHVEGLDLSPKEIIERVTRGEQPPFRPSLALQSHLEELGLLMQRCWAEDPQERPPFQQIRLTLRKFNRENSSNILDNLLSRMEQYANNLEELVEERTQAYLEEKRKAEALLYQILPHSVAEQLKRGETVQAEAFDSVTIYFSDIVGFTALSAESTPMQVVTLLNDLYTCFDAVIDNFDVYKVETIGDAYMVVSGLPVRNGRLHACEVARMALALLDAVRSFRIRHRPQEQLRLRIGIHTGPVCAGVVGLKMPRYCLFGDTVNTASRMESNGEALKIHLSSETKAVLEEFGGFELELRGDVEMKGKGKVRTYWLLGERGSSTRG
Parathyroid hormone/parathyroid hormone-related peptide receptor (Homo sapiens), sequence (Q03431 whole entry, looked up): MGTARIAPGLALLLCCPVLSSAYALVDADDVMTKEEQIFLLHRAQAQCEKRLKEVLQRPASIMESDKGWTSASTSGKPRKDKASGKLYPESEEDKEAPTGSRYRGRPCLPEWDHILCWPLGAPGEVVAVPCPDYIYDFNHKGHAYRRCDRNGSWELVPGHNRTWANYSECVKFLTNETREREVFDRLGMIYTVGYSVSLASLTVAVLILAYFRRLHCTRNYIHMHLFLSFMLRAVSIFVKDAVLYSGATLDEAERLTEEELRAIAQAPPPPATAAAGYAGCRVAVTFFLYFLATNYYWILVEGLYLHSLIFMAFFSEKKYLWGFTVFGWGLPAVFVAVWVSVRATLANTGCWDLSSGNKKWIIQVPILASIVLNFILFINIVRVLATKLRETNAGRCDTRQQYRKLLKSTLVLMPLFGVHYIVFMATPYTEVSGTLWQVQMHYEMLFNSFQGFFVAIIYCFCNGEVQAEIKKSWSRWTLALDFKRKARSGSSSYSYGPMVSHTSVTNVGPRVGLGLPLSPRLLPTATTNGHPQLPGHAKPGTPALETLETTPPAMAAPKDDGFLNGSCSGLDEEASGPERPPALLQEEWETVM
Atrial natriuretic peptide receptor 2 (Homo sapiens), sequence (P20594 whole entry, looked up): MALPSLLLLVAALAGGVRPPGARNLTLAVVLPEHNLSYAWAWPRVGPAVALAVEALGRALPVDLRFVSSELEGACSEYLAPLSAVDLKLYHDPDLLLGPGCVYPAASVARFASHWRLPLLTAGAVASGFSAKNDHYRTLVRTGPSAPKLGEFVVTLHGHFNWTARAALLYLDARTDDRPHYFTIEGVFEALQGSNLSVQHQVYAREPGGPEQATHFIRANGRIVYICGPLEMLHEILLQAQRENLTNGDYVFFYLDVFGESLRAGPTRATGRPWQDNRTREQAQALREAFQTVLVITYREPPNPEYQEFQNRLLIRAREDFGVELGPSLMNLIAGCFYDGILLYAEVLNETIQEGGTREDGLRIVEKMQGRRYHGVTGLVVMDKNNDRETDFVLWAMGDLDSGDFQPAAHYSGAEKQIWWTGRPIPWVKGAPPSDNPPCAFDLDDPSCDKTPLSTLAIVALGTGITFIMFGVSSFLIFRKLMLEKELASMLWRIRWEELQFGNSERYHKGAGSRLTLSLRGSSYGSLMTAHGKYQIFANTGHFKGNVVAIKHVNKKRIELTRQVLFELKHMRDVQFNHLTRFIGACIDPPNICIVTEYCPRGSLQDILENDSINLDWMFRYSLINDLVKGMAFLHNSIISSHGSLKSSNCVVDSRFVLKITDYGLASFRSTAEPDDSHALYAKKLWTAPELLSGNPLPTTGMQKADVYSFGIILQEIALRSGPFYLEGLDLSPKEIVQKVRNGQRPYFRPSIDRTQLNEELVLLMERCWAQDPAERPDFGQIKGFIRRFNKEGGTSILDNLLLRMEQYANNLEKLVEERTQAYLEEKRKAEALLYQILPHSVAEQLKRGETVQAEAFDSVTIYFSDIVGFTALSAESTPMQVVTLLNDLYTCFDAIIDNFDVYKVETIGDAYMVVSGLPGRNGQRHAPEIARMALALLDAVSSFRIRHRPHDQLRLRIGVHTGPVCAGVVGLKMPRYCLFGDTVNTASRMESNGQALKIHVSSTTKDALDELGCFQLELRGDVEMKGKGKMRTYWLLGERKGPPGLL
T1 sequence (P78324 whole entry, looked up): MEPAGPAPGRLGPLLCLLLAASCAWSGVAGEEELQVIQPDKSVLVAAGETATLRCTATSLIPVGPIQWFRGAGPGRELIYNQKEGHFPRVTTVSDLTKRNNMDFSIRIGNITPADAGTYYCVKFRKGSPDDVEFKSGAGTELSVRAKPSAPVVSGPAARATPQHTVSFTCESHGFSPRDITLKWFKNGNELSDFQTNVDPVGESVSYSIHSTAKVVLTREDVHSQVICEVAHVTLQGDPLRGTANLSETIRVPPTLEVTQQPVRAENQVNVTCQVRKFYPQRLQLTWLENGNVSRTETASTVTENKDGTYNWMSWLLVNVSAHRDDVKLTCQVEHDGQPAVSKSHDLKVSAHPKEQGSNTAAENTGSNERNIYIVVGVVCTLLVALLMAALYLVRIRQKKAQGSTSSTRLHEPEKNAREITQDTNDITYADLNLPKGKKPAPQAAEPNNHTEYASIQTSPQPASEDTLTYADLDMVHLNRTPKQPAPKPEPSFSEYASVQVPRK
T1 sequence (Q08722 whole entry, looked up): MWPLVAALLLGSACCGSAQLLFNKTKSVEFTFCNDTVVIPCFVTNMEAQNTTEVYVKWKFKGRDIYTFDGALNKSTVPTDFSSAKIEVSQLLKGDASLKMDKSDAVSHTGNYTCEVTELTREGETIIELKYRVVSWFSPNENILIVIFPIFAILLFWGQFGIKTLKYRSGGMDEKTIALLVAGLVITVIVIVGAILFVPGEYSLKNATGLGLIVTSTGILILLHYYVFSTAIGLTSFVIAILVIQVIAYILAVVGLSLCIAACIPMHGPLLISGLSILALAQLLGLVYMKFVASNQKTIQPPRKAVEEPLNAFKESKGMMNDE

CC(=O)Nc1ccn(C2COC(COC(=O)c3ccccc3)O2)c(=O)n1 (stereo not drawn)
inactive: [1] | [2] | [3] | [4] | [5] | [7] | [8] | [12]
active: [6] 1.67 µM | [9] 1.33 µM | [10] 750 nM | [11] 2.37 µM

Cn1cnc2c(NCc3ccccc3)nc(NCCO)nc21
inactive: [1] | [2] | [3] | [4] | [13] | [14] | [15] | [5] | [16] | [17] | [18]

CO[C@]1(NC(=O)CSC(F)F)C(=O)N2C(C(=O)O)=C(CSc3nnnn3CCO)CO[C@H]21
not listed: [13] | [14] | [15] | [16] | [17] | [18] | [20]
inactive: all other assays above

CN(CC1(C)CCCO1)S(=O)(=O)c1ccc(Cl)c(S(N)(=O)=O)c1 (stereo not drawn)
inactive: [1] | [2] | [3] | [4] | [6] | [7] | [8] | [10] | [19] | [11] | [12]

NC(N)=NCCCCN=C(N)N
inactive: [1] | [2] | [4] | [13] | [14] | [15] | [5] | [16] | [20] | [17] | [18]

N[C@@H](Cn1ccc(=O)c(O)c1)C(=O)O
inactive: [1] | [2] | [4] inactive [at 5.11 µM] | [13] | [14] | [15] | [5] | [20] | [18]
active: [17] 58.5 nM

CC(=O)O[C@@H]1C(=O)O[C@@H]2[C@H]1OC(=O)[C@@H]2OC(C)=O
active: [10] 3760 nM
inactive: [1] | [2] | [3] | [4] | [5] | [6] | [8] | [19] | [11] | [12]

CN(C)C(=O)CNC(=O)Cc1ccccc1
not listed: [5] | [13] | [14] | [15] | [16] | [17] | [18] | [20]
inactive: all other assays above

O=C(O)Cc1ccccc1Oc1ccc(Cl)cc1Cl
not listed: [13] | [14] | [15] | [16] | [17] | [18] | [19] | [20]
inactive: all other assays above

O=C(CCCCCCCCC#CI)Oc1ccccc1
not listed: [7] | [13] | [14] | [15] | [16] | [17] | [18] | [20]
inactive: all other assays above

NC(=O)C1(N2CCCCC2)CCN(CCCN2c3ccccc3CCc3ccc(Cl)cc32)CC1
inactive: [1] | [2]

O=P(O)(O)OCC(O)CO (stereo not drawn)
inactive: [1] | [2] | [4] | [5] | [6] | [7] | [8] | [9] | [10] | [19] | [11]

Cc1nn(-c2ccccc2)c(C)c1/C=N/N1CCN(Cc2ccccc2)CC1
inactive: [1] | [2] | [4] | [13] | [14] | [15] | [5] | [16] | [20] | [17] | [18]

CN(C)c1cc2c(Nc3ccc4c(cnn4Cc4ccccc4)c3)ncnc2cn1
inactive: [1] | [2] | [3] | [13] | [14] | [15] | [5] | [17] | [18]

CC(=O)N(CC(O)CO)c1c(I)c(C(=O)NCCO)c(I)c(C(=O)NCC(O)CO)c1I (stereo not drawn)
inactive: [1] | [2] | [4] | [5] | [6] | [7] | [8] | [9] | [10] | [19] | [11]

Brc1ccc([C@H]2CN3CCSC3=N2)cc1
inactive: [1] | [2] | [4] | [13] | [14] | [15] | [5] | [16] | [20] | [17] | [18]

COc1cc(NS(=O)(=O)c2ccc(N)cc2)nc(C)n1
inactive: [1] | [2] | [3] | [4] | [5] | [6] | [7] | [8] | [10] | [19] | [12]

O=C1NC(c2cccc([N+](=O)[O-])c2)=CCN1c1ccccc1O
inactive: [1] | [2] | [4] | [13] | [14] | [15] | [16] | [17] | [18]

CC(=O)OCC(=O)Nc1cc(C#N)cc(NC(=O)COC(C)=O)c1Cl
not listed: [13] | [14] | [15] | [16] | [17] | [18] | [20]
inactive: all other assays above
